Compound activity from PubChem.
The list is not random: actives were taken first. Their share in the collection is about 6.1%.
D3 ag: qHTS of D3 Dopamine Receptor Agonist: qHTS | D(3) dopamine receptor (Homo sapiens), P35462 | D3R DiscoveRx beta-arrestin cells, luminescence, 90 min | max activation, % | hit rate 0.58% among 410,000 | AID 652048, 2013; in the data active = max activation above about 30%; also: 0% is about no effect
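Agonist-mode cell screen: cells plated at 1500/well and incubated overnight at 37 °C, then exposed to library compounds for 90 min at 37 °C. Detection reagent was added for 30–60 min at room temperature, and luminescence was read.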
D1 antagonist: Antagonist of Human D 1 Dopamine Receptor: qHTS. D(1A) dopamine receptor (Homo sapiens), P21728. HEK293 TREx D1 cells, calcium flux, dopamine EC80; active compounds read low. activity change, negative = inhibition, % at 10 µM. hit rate 3.2% among 360,000; in the data active = activity change below about -30%; also: % is scaled to controls: 0 for no effect and ±100 for the full control effect
Target sequence (P21728 whole entry, looked up): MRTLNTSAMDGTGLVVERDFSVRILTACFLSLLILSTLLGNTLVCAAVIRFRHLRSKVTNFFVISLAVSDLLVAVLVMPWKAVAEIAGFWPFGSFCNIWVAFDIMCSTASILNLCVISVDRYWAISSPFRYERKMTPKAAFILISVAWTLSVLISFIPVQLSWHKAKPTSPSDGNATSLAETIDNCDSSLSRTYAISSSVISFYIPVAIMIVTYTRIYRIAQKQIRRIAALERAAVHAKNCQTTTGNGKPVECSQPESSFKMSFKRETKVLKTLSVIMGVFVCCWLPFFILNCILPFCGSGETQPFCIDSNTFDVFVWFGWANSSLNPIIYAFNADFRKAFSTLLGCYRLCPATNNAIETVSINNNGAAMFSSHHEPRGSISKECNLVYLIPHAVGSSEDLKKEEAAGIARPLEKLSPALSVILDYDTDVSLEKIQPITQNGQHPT
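Kinetic fluorescence of a calcium dye serves as the read-out. D1-expressing Hek293 Trex cells, induced overnight at 30 C, are exposed to compound for 180 s before an EC80 dopamine addition, then read 180 s further.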
D1 potentiator: Potentiators of Human D1 Dopamine Receptor: qHTS. HEK293 TREx D1 cells, calcium flux, dopamine EC20 potentiation. hit rate 0.036% among 360,000. D(1A) dopamine receptor (Homo sapiens), P21728. potentiation, % at 10 µM; in the data active = potentiation above about 30%; also: 0% is about no effect
D3 antag: qHTS of D3 Dopamine Receptor Antagonist: qHTS. D(3) dopamine receptor (Homo sapiens), P35462. hit rate 2.5% among 360,000. D3R cells, DiscoveRx beta-arrestin luminescence, antagonist mode; active compounds read low. max response, negative = inhibition, %; in the data active = max response below about -50%; inconclusive = no clear call, values can overlap the other calls; also: % is scaled to controls: 0 for no effect and ±100 for the full control effect
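Cells expressing the human receptor were seeded at 1500 cells/well, incubated overnight at 37 degrees C in 5% CO2, then exposed to library compounds with dopamine controls for 90 minutes at 37 degrees C before luminescent detection.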
D1 agonist: Allosteric Agonists of the Human D1 Dopamine Receptor: qHTS. hit rate 1% among 360,000. activation, % at 2 µM. HEK293 T-REx D1 cells, calcium flux, agonist mode. D(1A) dopamine receptor (Homo sapiens), P21728; in the data active = activation above about 30%; also: 0% is about no effect
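Inducible HEK293 T-REx D1 cells, force-coupled to calcium signalling, were plated at 4000 cells/well with tetracycline and held overnight at 30 C. After no-wash calcium dye loading, compound-evoked calcium rise over 180 s flagged agonists.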
Starred values were filed as active, the others as inactive; ? = inconclusive; nt = no result shown.

SMILES	D3 ag	D1 antagonist	D1 potentiator	D3 antag	D1 agonist
O=C(O)C1CC(=O)N(Cc2ccc3c(c2)OCO3)C1 (stereo unspecified)	-14	4	4	-106*	3
CCN(CC)CCOC(=O)/C=C/c1ccccc1	-17	2	4	-63*	4
CCOC(=O)C1=NN(C(=O)Cc2ccccc2)C(O)(c2ccc(Cl)cc2)C1 (stereo unspecified)	-1	40	2	-5	6
Cc1cc(C(=O)COC(=O)c2ccc(O)cc2O)c(C)n1-c1ccccc1	18	-7	-1	6	11
Nc1nonc1N/N=C/c1c(O)ccc2ccccc12	3	-22	-9	-1	31*
Cc1cc(CC(=O)O)c(C)n1-c1ccc(Cl)cc1	-5	nt	nt	nt	nt
Cc1cc(C)c(S(=O)(=O)N2CCN(c3ccc([N+](=O)[O-])c(NCc4ccco4)c3)CC2)c(C)c1	-16	2	2	-24	2
C/C(=N\NS(=O)(=O)c1ccc(C)c([N+](=O)[O-])c1)c1cc2ccccc2o1	-8	-6	-3	-70*	0
Nc1c(C(=O)NCCN2CCOCC2)c2nc3ccccc3nc2n1-c1cccc(F)c1	4	-48*	-11	-4	1
Cc1ccc(N2CCN(CCCN3C(=O)C4CCCN4C3=O)CC2)cc1 (stereo unspecified)	-15	-17	-6	-27	4
Cc1ccc(CN2COc3c(Cl)cc4c(-c5ccccc5)cc(=O)oc4c3C2)cc1	-4	-32*	-1	nt	6
COc1ccccc1N=Nc1nc(-c2ccccc2)c(-c2ccccc2)[nH]1	-30	-21	-2	-75*	4
CC(C)c1nn2c(=O)cc(COC(=O)CNC(=O)c3ccccc3)nc2s1	-10	-12	-6	nt	-2
CCc1ccc(C(=O)COC(=O)C(Cc2ccccc2)NC(=O)C2CCC(C)CC2)cc1 (stereo unspecified)	3	-31*	-6	-1	6
O=S1(=O)c2ccccc2N(Cc2cccc(F)c2)c2ccccc21	-9	-5	-4	nt	3
CCN(CC(=O)NC1CCS(=O)(=O)C1)c1ccc([N+](=O)[O-])cc1C#N (stereo unspecified)	-3	-31*	-3	-20	2
O=S(=O)(c1ccc(F)cc1)N(CC(O)Cn1c2ccccc2c2ccccc21)c1ccccc1 (stereo unspecified)	6	17	6	nt	4
Cc1nnc(NC(=O)c2sc3nc(-c4cccs4)cc(C(F)(F)F)c3c2N)s1	4	-30*	-2	0	361*
O=C(CN1C(=O)NC2(CCCCCCC2)C1=O)Nc1ccc(Br)cc1	3	-40*	2	-13	0
Cc1ccc(C)c(NC(=S)NNC(=O)c2csc3c2CCC(C)C3)c1 (stereo unspecified)	-8	-22	-2	-60*	0
CC(=O)c1ccc(-c2csc3ncnc(Sc4nnnn4C)c23)cc1	nt	-4	6	nt	9
CNC(=O)c1cc(OCC(F)(F)F)ccc1OCC(F)(F)F	-2	nt	-2	21	-1
COc1ccc(NC(=S)NNC(=O)COc2ccc(Cl)cc2Cl)cc1	3	-4	-4	-16	44*
CCN1Cc2c(/C=C/c3ccccc3)nc3ccc(OC)cc3c2N(c2cccc(Cl)c2)C1	1	-63*	-13	-24	6
O=C(N/N=C/c1ccc([N+](=O)[O-])cc1)c1cccnc1	-9	28	-5	-19	-2
SMILES	D3 ag	D1 antagonist	D1 potentiator	D3 antag	D1 agonist
N#CC1=C(c2ccccc2)/C(=C/c2ccccc2)OC1=O	-11	nt	-4	-59*	1
CN1CCc2c1nc1ccccc1c2N (tested in a mixture with another compound)	1	-7	-1	11	2
Cc1c(C(=O)N2CCCCCC2)c(S(=O)(=O)N(Cc2ccccc2)C(C)(C)C)c(C)n1C	5	-13	5	nt	1
O=[N+]([O-])c1ccc(O)c(NC(=S)Nc2ccccc2)c1	-7	nt	2	-78*	3
O=S(=O)(Nc1cccc2ccccc12)c1cccc2ccccc12	nt	-43*	-6	nt	3
CCCCCCCCCCCCCCCC(=O)OCC(COC(=O)CCCCCCCCCCCCCCC)OC(=O)CCCCCCCCCCCCCCC	6	nt	nt	nt	nt
Cc1nn(C(=O)c2ccc(Cl)cc2)c(C)c1S(=O)(=O)N1CCOCC1	5	2	-3	nt	0
CCCCCCCCCCCCCCCC(=O)OCCC1CCN(CCCN2c3ccccc3Sc3ccc(S(=O)(=O)N(C)C)cc32)CC1	-23	nt	nt	nt	nt
Cc1ccc(S(=O)(=O)N2CCC(C(=O)OCC(=O)N(C)C3CCS(=O)(=O)C3)CC2)cc1C (stereo unspecified)	1	1	-5	4	1
CCc1ccc2oc(C(=O)NCC(c3ccc(OC)cc3)N3CCCCC3)c(C)c2c1 (stereo unspecified)	-16	9	-4	-77*	1
CCc1nc(SC)ncc1C(=O)N1CCN(c2cc(C)ccc2C)CC1	-8	-2	-1	nt	2
CCn1c(C)nnc1SCC(=O)Nc1cccc(Cl)c1	1	-43*	0	2	-4
COCCCn1c(=O)c2sccc2n(Cc2cccc(F)c2)c1=O	-7	-36*	-3	-20	3
O=C(O)c1cccc(Nc2nc(-c3ccc([N+](=O)[O-])cc3)nc3ccccc23)c1	27	4	-4	19	4
Cc1c(C(=O)N2CCC(C)CC2)c(S(=O)(=O)Nc2cccc(C#N)c2)c(C)n1C	7	4	0	nt	0
CCN(C(=O)CSc1nc2ccccc2nc1Cc1ccccc1OC)c1ccccc1	-13	-45*	0	nt	3
COc1cc(C=C2CCC/C(=C\c3ccc(O)c(OC)c3)C2=O)ccc1O	5	nt	nt	nt	nt
Cc1ccccc1NC1=C/C(=N\S(=O)(=O)c2cccs2)c2ccccc2C1=O	-19	11	-2	-112*	1
CCOC(=O)/C(=C/c1ccc(N2CCC(c3ccccc3)=N2)cc1)C(C)=O	-4	-23	-6	-8	105*
O=C(CCCl)Nc1cccc2cccnc12	nt	23	3	nt	0
CCN(CC)S(=O)(=O)c1ccc2c(c1)N(CC(=O)N1CCN(c3ccc(Cl)cc3)CC1)C(=O)CO2	-10	8	-5	nt	-1
COc1ccccc1Nc1c2ccccc2nc2ccccc12	4	-52*	-6	4	3
CCOC(=O)C(NC(=O)c1ccccc1)(OCc1ccc(F)cc1)C(F)(F)F (stereo unspecified)	27	-12	-7	3	-1
Cc1cccc(C)c1-n1nnnc1C(c1ccnc2ccccc12)N1CCOCC1 (stereo unspecified)	1	nt	nt	3	nt
